Screening data deposited in PubChem BioAssay by several laboratories.
Hits are enriched below; roughly 3.2% of the tested compounds scored in any of these assays.
TMEM16A inh = blocks the mouse calcium-activated chloride channel TMEM16A; hit rate 1.2% among 310,000; HEK293 TMEM16A/YFP iodide influx fluorescence, ionomycin; Q8BHY3; normalized B-score (activity score, 25-100; higher = stronger inhibition) at 10 µM;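 active = ratio plate-corrected score three or more library SD toward inhibition, starting fluorescence score within five deviations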;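 note: score derived from kinetic fluorescence span divided by baseline fluorescence per well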
Kir21 block = inhibitors of mouse Kir2.1 inward-rectifier potassium channel; AID 1672; B-score at 10 µM; HEK293-Kir2.1, FluxOR thallium flux fluorescence; hits give low values; hit rate 0.85% among 310,000;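 active = fluorescence ratio B-score at or below minus 3 SD of library scores, with starting-brightness B-score within 2 SD, cut at about -4.2 in these data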;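 note: channel flux triggered by added potassium and thallium sulfate stimulus; B-score of peak minus minimum fluorescence over baseline after thallium stimulus; more negative B-score means stronger Kir2.1 block with less thallium influx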
Target sequence (P35561 whole entry, looked up): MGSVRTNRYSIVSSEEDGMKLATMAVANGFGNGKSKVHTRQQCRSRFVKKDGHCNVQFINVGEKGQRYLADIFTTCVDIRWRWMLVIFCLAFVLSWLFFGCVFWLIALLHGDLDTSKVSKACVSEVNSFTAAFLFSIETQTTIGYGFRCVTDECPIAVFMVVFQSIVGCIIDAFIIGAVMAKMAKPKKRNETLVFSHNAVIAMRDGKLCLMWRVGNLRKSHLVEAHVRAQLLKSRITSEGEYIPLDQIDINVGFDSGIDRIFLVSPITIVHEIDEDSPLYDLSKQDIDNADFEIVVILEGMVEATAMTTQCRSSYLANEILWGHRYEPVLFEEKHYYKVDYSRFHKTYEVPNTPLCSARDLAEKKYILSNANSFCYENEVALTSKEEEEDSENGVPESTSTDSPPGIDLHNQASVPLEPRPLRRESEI
ANO1 activ = activates or potentiates the mouse TMEM16A chloride channel. HEK293 TMEM16A/YFP-H148Q/I152L, iodide quench fluorescence; hits give low values. B-score at 10 µM. hit rate 0.3% among 340,000. AID 623877;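 active = fluorescence-ratio B-score plate-corrected deviation score at least 3 library SD below zero, with starting fluorescence score within 5 deviations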;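 note: channel opened by trigger with iodide after compound preincubation; score built on the fluorescence ratio of max minus min over baseline; more negative score means more quench and so TMEM16A activation or potentiation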
CHT PAM = allosterically activates the human high affinity choline transporter. hit rate 0.49% among 310,000. CHT-expressing cells, membrane potential dye, choline EC20; hits give high values; LV-AA mutant CHT in HEK293 cells. B-score at 10 µM;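 active = initial fluorescence not abnormally high and integrated response B-score, plate-corrected, over 3 SD above library mean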
Rce1 inhib = yeast Ras-converting enzyme inhibition; Q03530; yeast membranes, quenched prenylated peptide cleavage fluorescence; calls only; hit rate 0.27% among 290,000; AID 2563;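 active = fall in fluorescence gain of 50% or more versus controls, with final raw signal at or below 3038400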;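 note: plate controls were neutral control wells for no effect and wells lacking membranes for full effect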
CHT inh = inhibitors of human choline transporter CHT | Q9GZV3 | CHT-expressing cells, membrane potential dye, choline response; hits give low values | AID 488975 | B-score at 10 µM | hit rate 0.86% among 310,000;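 active = B-score over 3 SD under the library average, and starting fluorescence ratio not unusually high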;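 note: choline stimulus applied at its EC90 after an EC20 pre-addition; B-score computed on integrated fluorescence ratio after choline addition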
* hit, by the source's call; i = inactive; nt = no result given; + = active, no number.

SMILES	TMEM16A inh	Kir21 block	ANO1 activ	CHT PAM	Rce1 inhib	CHT inh
N=c1n(Cc2ccccc2Cl)c2ccccc2n1CC(O)c1ccco1 (stereo not drawn)	i	-5.2*	i	i	i	i
Cc1ccc(CSCc2nc3ccccc3[nH]2)cc1	nt	-0.6	i	nt	i	nt
COc1ccccc1NS(=O)(=O)c1cc(C(=O)NCCC(C)C)ccc1F	i	2.2	-9.5*	i	i	i
COc1ccc(-c2csc(NC(=O)CSc3n[nH]c(C)n3)n2)cc1	25*	-0.53	i	i	i	i
Cc1cc(C)nc(NC(N)=NCCc2ccccc2)n1	nt	nt	i	nt	nt	nt
CC(O)C1CCC2C3CCC4CC(O)CCC4(C)C3C(=O)CC12C (stereo not drawn)	nt	nt	i	nt	nt	nt
CCOC(=O)CN1C(=O)NC(C)(c2ccc(OC(F)F)cc2)C1=O (stereo not drawn)	25*	-0.06	i	i	i	i
CN1C(=O)C(O)(C2COC(C)(C)CC2=O)c2ccccc21 (stereo not drawn)	i	0.17	i	i	i	i
O=C1C=C(c2ccc(Cl)c(C(F)(F)F)c2)C[C@@H](c2ccc(Cl)cc2)C1	nt	nt	i	nt	nt	nt
O=C1c2cccc3c([N+](=O)[O-])ccc(c23)C(=O)N1c1ccc(Cl)cn1	i	-5*	i	i	i	i
CN(C)CCNC(=O)c1onc(CSc2ccc(F)c(F)c2)c1C(=O)NCCN(C)C	i	1.9	i	i	i	i
NC(=O)COC(=O)c1ccccc1OCc1ccc(Cl)cc1	i	-0.53	-25*	i	i	i
COc1ccc(CNCCC(c2ccc(OC(C)C)cc2)c2ccccc2OC)cc1 (stereo not drawn)	i	-7.4*	i	i	i	i
CN(CCOc1ccc(Cl)cc1)C(=O)C1CCN(C(=O)c2ccc(Cl)cc2)CC1	i	-0.5	i	i	i	i
COc1ccc(CN2C(=O)[C@H]3Cc4c([nH]c5ccccc45)C(C)(C)N3C2=O)cc1	25*	-0.11	i	i	i	i
CCC(NC(=O)Nc1nnc(C(F)(F)F)s1)(C(F)(F)F)C(F)(F)F	100*	-4.5*	i	i	i	i
O=C(NCC1CCCN1S(=O)(=O)c1cccs1)c1cccc(Cl)c1 (stereo not drawn)	i	-0.45	i	i	i	i
CC1=C(C)/C(=N\OS(=O)(=O)c2ccc(C)cc2)C=CC1=O	25*	nt	-4.8*	i	nt	i
O=C(c1ccc(Br)cc1)c1cc([N+](=O)[O-])ccc1N1CCOCC1	i	-0.22	i	i	i	i
COc1ccc(C2c3ccc4ccccc4c3Oc3ncn(CCN(C)C)c(=N)c32)cc1 (stereo not drawn)	i	-4.3*	i	i	i	i
CCCNC(=S)N(Cc1ccccc1)Cc1nc2ccccc2c(=O)[nH]1	i	-1.2	i	i	i	i
COc1cccc(-c2cccc(NC(=O)C3CCN(C4CCOCC4)CC3)c2)c1	i	1	i	i	i	i
CCOC(=O)/C=C/C(=O)OCC(=O)Nc1ccc([N+](=O)[O-])cc1	i	-0.15	i	i	i	i
CC(C)(C)c1ccc(CN(Cc2ccco2)Cc2nnnn2C2CCCC2)cc1	i	-0.16	i	i	i	i
Cc1ccc(COc2ccc(CNCCCN3CCCCCC3=O)cc2)cc1	i	-5.1*	i	i	i	i
SMILES	TMEM16A inh	Kir21 block	ANO1 activ	CHT PAM	Rce1 inhib	CHT inh
COc1ccccc1N1CCN(C(=O)CSc2nc3ccccc3[nH]2)CC1	25*	0.96	i	i	i	i
Cc1sc2ncnc(NC3CCN(Cc4ccccc4)CC3)c2c1C	i	-5.5*	i	i	i	i
O=C(COc1ccccc1)NNC(=S)NC(=O)c1ccc(Cl)cc1Cl	25*	0.92	nt	i	nt	i
OCC[C@@H]1C[C@H](O)[C@@H](O)[C@@]2(OCCCc3ccccc32)O1	i	-1.8	i	i	i	i
CCOC(=O)c1nnn(-c2nonc2N)c1-c1ccccc1Cl	i	-4.9*	i	i	i	i
O=C1CN(N=Cc2ccco2)C(=O)N1	nt	nt	i	nt	nt	nt
CCN1C(=O)c2cccc3c(S(=O)(=O)NCc4ccccc4)ccc1c23	nt	nt	i	nt	nt	nt
CCOC(=O)c1c(/N=C/N(C)C)sc(/C=N/Nc2ccccc2)c1-c1ccc(Cl)cc1	i	-0.71	i	i	i	i
NC(=O)C1(N2CCCCC2)CCN(C(=O)Nc2ccccc2C(F)(F)F)CC1	100*	-0.93	nt	i	i	i
CC1CCCCC1NC(=O)CSc1nnnn1C (stereo not drawn)	nt	nt	i	nt	nt	nt
Cc1cc(C)nc(N2CCC(CNC(=O)CCc3ccccc3)CC2)n1	i	0.09	-7.7*	i	i	i
CCOC(=O)c1c(CSc2ccccc2)n(C)c2ccc(O)c(CN3CCOCC3)c12	i	-5.4*	i	i	i	i
Cc1cc(NC(=O)COC(=O)C2=NN(c3ccccc3)C(=O)CC2)c([N+](=O)[O-])cc1C	nt	nt	i	nt	nt	nt
CCCCn1c(-c2ccco2)n[nH]c1=S	i	-1	i	i	i	i
CC(=O)c1c(C)[nH]c(C(=O)N2CCc3ccccc32)c1C	i	0.2	i	i	nt	i
O=C(NNC(=O)c1ccc(NC(=O)c2ccccc2)cc1)c1ccccc1	i	0.76	i	i	i	i
O=C(NC1CC1)c1cccc(S(=O)(=O)Nc2ccccc2F)c1	i	1.4	-4.9*	i	i	i
CC(=O)C[C@H](O)CC(=O)[C@@H]1OC(=O)CCCCCc2ccccc21	nt	nt	i	nt	nt	nt
Cc1ccc(NC(=O)c2ccc3c(c2)OCCO3)cc1C	i	-1	i	i	i	i
CCOC(=O)C1=C(SCC(=O)Nc2ccccc2)NC(=O)C(C#N)C12CCCCC2 (stereo not drawn)	i	-0.37	-31*	i	nt	i
COC(=O)C1=C(C)N(C)C(=S)N(C)C1c1cccc(Br)c1 (stereo not drawn)	i	-5*	i	i	i	i
O=C(NCc1ccccc1)c1cccc(COc2ccc(Cl)cc2)c1	25*	0.54	i	i	i	i
